# Measurements taken from the supplement of paper PMC9023506.
# Counter-ions that a name gives are not always drawn.
# Test system: Danio rerio larvae (5 dpf)
# Assay: optomotor response to fast red moving lines, difference vs DMSO (percentage points (treated minus DMSO)); higher = more of the behaviour than the DMSO vehicle control
# Conditions: 10 µM; exposure time: 3 h pre-incubation + 3 h imaging
# Method: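 5-dpf wild-type zebrafish larvae were imaged in 96-well plates. They were treated with 190 Tocris FDA-approved drugs at 10 µM (1 µl/ml DMSO) for 3 h before and 3 h during imaging at 28.5 °C, 48 larvae per drug. Automated image analysis gave % time moving and optomotor responses. Values are drug group mean minus DMSO vehicle mean (n=844), in percentage points, for 10 behaviours.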
row,SMILES,optomotor response
1,CC(=O)Nc1ccc(O)cc1 [Acetaminophen],-11.2
2,CN1CC(=O)N2[C@H](c3ccc4c(c3)OCO4)c3[nH]c4ccccc4c3C[C@@H]2C1=O [Tadalafil],-10.2
3,C[C@H]1C[C@@H]2[C@H]([C@@H](O)C[C@@]3(C)[C@H]2CC[C@]3(O)C(=O)CO)[C@@]2(C)C=CC(=O)C=C12 [Methylprednisolone],-4.16
4,O=C1CCc2ccc(OCCCCN3CCN(c4cccc(Cl)c4Cl)CC3)cc2N1 [Aripiprazole],7.59
5,CCCCC1=NC2(CCCC2)C(=O)N1Cc1ccc(-c2ccccc2-c2nnn[nH]2)cc1 [Irbesartan],-14.6
6,COc1ccc(C[C@@H](C)NC[C@H](O)c2ccc(O)c(NC=O)c2)cc1 [Arformoterol tartrate],-17.7
7,CN1CCC[C@@H]1CCO[C@](C)(c1ccccc1)c1ccc(Cl)cc1 [Clemastine fumarate],13.4
8,COCCCOc1cc(C[C@@H](C[C@H](N)[C@@H](O)C[C@H](C(=O)NCC(C)(C)C(N)=O)C(C)C)C(C)C)ccc1OC [Aliskiren hemifumarate],2.22
9,CCCCNc1cc(C(=O)O)cc(S(N)(=O)=O)c1Oc1ccccc1 [Bumetanide],-7.16
10,Nc1cc(N2CCCCC2)nc(N)[n+]1[O-] [Minoxidil],2.09
11,CN1CCN(CCCN2c3ccccc3Sc3ccc(Cl)cc32)CC1 [Prochlorperazine dimaleate],2.92
12,Cc1nc(Nc2ncc(C(=O)Nc3c(C)cccc3Cl)s2)cc(N2CCN(CCO)CC2)n1 [Dasatinib],-12.1
13,Cc1c(-c2ccc(O)cc2)n(Cc2ccc(OCCN3CCCCCC3)cc2)c2ccc(O)cc12 [Bazedoxifene acetate],0.818
14,CNC(=O)c1cc(Oc2ccc(NC(=O)Nc3ccc(Cl)c(C(F)(F)F)c3)cc2)ccn1 [Sorafenib],-21.1
15,O=C(NCC1CCCCN1)c1cc(OCC(F)(F)F)ccc1OCC(F)(F)F (stereo not given) [Flecainide acetate],1.94
16,CN(CCOc1ccc(NS(C)(=O)=O)cc1)CCc1ccc(NS(C)(=O)=O)cc1 [Dofetilide],2.79
17,Clc1ccc2nsnc2c1NC1=NCCN1 [Tizanidine hydrochloride],4.15
18,COc1ccccc1OCCNCC(O)COc1cccc2[nH]c3ccccc3c12 (stereo not given) [Carvedilol],-10.6
19,CC(C)[C@H]1CC[C@H](C(=O)N[C@H](Cc2ccccc2)C(=O)O)CC1 [Nateglinide],-0.789
20,OC(c1cc(C(F)(F)F)nc2c(C(F)(F)F)cccc12)C1CCCCN1 (stereo not given) [Mefloquine hydrochloride],-3.95

row,SMILES,optomotor response
1,COc1cc(N)c(Cl)cc1C(=O)NC1CCN(CCCOc2ccc(F)cc2)CC1OC (stereo not given) [Cisapride],9.11
2,NC(=O)OCC(COC(N)=O)c1ccccc1 [Felbamate],8.45
3,COc1ccccc1OCC(O)CN1CCN(CC(=O)Nc2c(C)cccc2C)CC1 (stereo not given) [Ranolazine dihydrochloride],9.26
4,CCOC(=O)C1=C(C)NC(C)=C(C(=O)OC)C1c1cccc(Cl)c1Cl (stereo not given) [Felodipine],-15.9
5,C[C@H](Cc1cc2c(c(C(N)=O)c1)N(CCCO)CC2)NCCOc1ccccc1OCC(F)(F)F [Silodosin],11.4
6,COc1cc2ncnc(Nc3ccc(F)c(Cl)c3)c2cc1OCCCN1CCOCC1 [Iressa],8.7
7,C[C@]12CC[C@@H]3c4ccc(O)cc4C[C@@H](CCCCCCCCC[S+]([O-])CCCC(F)(F)C(F)(F)F)[C@H]3[C@@H]1CC[C@@H]2O (stereo not given in full),3.52
8,O=C(O)c1cc(/N=N/c2ccc(S(=O)(=O)Nc3ccccn3)cc2)ccc1O [Sulfasalazine],-5.17
9,NS(=O)(=O)c1cc(C(=O)O)c(NCc2ccco2)cc1Cl [Furosemide],0.619
10,CC(C)OC(=O)C(C)(C)Oc1ccc(C(=O)c2ccc(Cl)cc2)cc1 [Fenofibrate],19.2
11,CCN(CC)CCNC(=O)c1c(C)[nH]c(/C=C2\C(=O)Nc3ccc(F)cc32)c1C [Sunitinib malate],10.6
12,CC1=Nc2ccc(Cl)cc2S(=O)(=O)N1 [Diazoxide],-1.95
13,COc1cc2nc(N3CCN(C(=O)C4COc5ccccc5O4)CC3)nc(N)c2cc1OC (stereo not given) [Doxazosin mesylate],-4.8
14,COc1ccc(Cl)cc1C(=O)NCCc1ccc(S(=O)(=O)NC(=O)NC2CCCCC2)cc1 [Glibenclamide],-19.5
15,CC(C)CN(C[C@@H](O)[C@H](Cc1ccccc1)NC(=O)O[C@H]1CO[C@H]2OCC[C@H]21)S(=O)(=O)c1ccc(N)cc1 [Darunavir],1.68
16,CC(C)N(CCCCOCC(=O)NS(C)(=O)=O)c1cnc(-c2ccccc2)c(-c2ccccc2)n1 [Selexipag],-6.49
17,CC1CNc2c(cccc2S(=O)(=O)N[C@@H](CCCNC(=N)N)C(=O)N2CC[C@@H](C)C[C@@H]2C(=O)O)C1 (stereo not given in full) [Argatroban],-3.36
18,O=C(O)CCCc1ccccc1 [Sodium 4-Phenylbutyrate],-11
19,COc1c(C)c2c(c(O)c1C/C=C(\C)CCC(=O)O)C(=O)OC2 [Mycophenolic acid],10.7
20,COc1ccc([C@@H]2Sc3ccccc3N(CCN(C)C)C(=O)[C@@H]2OC(C)=O)cc1 [Diltiazem hydrochloride],-0.971
